The text below walks through data of PubChem BioAssay AID2284124 (EPA ToxCast).

The source made the active and inactive calls. The calls were made as follows: active = hit-call score of the fitted dose curve at least 0.9, where 1 is the maximum; inactive = score below 0.9.

The test deals with guinea pig Atrial Natriuretic Factor (ANF, Non-Selective), gene 100135578. As to the kind of experiment: ERF_TW_GPCR_gANPA: Eurofins (ERF) Binding Assay for guinea pig Atrial Natriuretic Factor (ANF, Non-Selective). As for the experimental part: ERF_TW_GPCR_gANPA is a biochemical, single-readout assay that uses extracted gene-proteins in a cell-free assay. Measurements were taken 1 hour after chemical dosing in a 96-well plate. See Atrial Natriuretic Factor (ANF, Non-Selective) Guinea Pig Binding Assay, Panlabs.ERF_TW_GPCR_gANPA is an assay component calculated from the ERF_TW_GPCR_gANPA assay. It is designed to measure radioligand binding using a type of binding reporter as detected by scintillation counting with radiometry technology.Data from the assay component ERF_TW_GPCR_gANPA was analyzed at the assay endpoint, ERF_TW_GPCR_gANPA, in the positive analysis fitting direction relative to DMSO as the negative control and baseline of activity. Using a type of binding reporter, loss-of-signal activity can be used to understand changes in binding as they relate to gene ANPA. To generalize the intended target to other relatable targets, this assay endpoint is annotated to the gpcr intended target family, where the subfamily is guanylyl cyclase.
This assay measures binding of Atrial Natriuretic Peptide to sites associated with the ANF. Guinea pig striatal membranes are prepared in Tris-HCl buffer pH 7.4. A 24 ug aliquot of membrane is incubated with 16 pM Atrial Natriuretic Peptide for 60 minutes at 4C. Non-specific binding is estimated in the presence of 0.1 uM ANF.
Consider `O=C(/C=C/c1ccc(O)cc1)CC(=O)/C=C/c1ccc(O)cc1`, for which the compound was classed as inactive.
